CYP2C9 inh – blockers of cytochrome P450 2C9 activity – biochemical, luminescence, ADME assay, primary screen; P11712; inhibition, % at 5 µM; 96,000 compounds, 20% hits; CYP2C9 Supersomes, luciferin-H conversion;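 active = blocking of liver enzyme CYP2C9 beyond about 50% at 5 µM, limit read from the data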
Target sequence (P11712 whole entry, looked up): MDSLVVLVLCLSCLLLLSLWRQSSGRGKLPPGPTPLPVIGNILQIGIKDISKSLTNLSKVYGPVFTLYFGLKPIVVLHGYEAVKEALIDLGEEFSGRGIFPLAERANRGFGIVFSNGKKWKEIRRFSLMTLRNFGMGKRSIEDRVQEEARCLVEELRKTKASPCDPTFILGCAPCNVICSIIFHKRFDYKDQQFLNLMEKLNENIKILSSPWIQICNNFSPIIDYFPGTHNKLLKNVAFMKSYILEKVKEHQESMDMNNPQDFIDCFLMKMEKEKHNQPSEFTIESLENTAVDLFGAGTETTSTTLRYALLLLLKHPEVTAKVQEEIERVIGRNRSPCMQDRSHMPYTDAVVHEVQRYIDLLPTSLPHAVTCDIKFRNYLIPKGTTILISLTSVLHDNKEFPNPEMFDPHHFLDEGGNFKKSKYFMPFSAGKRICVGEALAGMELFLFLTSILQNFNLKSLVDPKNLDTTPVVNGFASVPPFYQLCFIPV
CYP2C9 act – human CYP2C9 activators, primary screen, biochemical, luminescence. recombinant CYP2C9, luciferin-H conversion; stronger effect = higher value; factor 1 = untreated enzyme, 0 = blocked. 96,000 compounds, 1.4% hits. Cytochrome P450 2C9 (Homo sapiens), P11712. activation factor at 5 µM;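 active = activation factor of 2 or more for CYP2C9 at a 5 µM dose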;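 note: 0 = sulfaphenazole-blocked wells and 1 = vehicle-only wells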
PostGolgi ctrl – growth inhibition of yeast control strain, primary screen, counter-screen for post-Golgi transport modulator project. efflux-deficient yeast background strain, growth absorbance A615, 16 h. inhibition, % at 10 µM. 98,000 compounds, 5% hits. AID 738, 2007
PostGolgi yeast – phenotypic screen on post-Golgi transport, primary screen. post-Golgi transport phenotypic cell assay. inhibition, % at 10 µM. 98,000 compounds, 0.9% hits;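 note: yeast cells grown in 1536-well plates; yeast grown about 18 h at 30C before absorbance read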
CYP2C19 activ – human CYP2C19 activators, primary screen, biochemical, luminescence; Cytochrome P450 2C19 (Homo sapiens), P33261; recombinant CYP2C19, luciferin-H EGE luminescence; stronger effect = higher value; 0 = fully inhibited enzyme, 1 = untreated enzyme; 96,000 tested, under 10 active; activation factor at 5 µM;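 active = activation factor of at least 2 at 5 µM in the primary screen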;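 note: 0 = wells with 2.5 mM tranylcypromine and 1 = vehicle-only wells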
CYP2C19 inh – blockers of cytochrome P450 2C19 activity – biochemical, luminescence, ADME assay, primary screen. 96,000 compounds, 21% hits. inhibition, % at 5 µM. CYP2C19 Supersomes, luciferin-H EGE luminescence, 30 min. P33261;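 active = CYP2C19 inhibition above a set limit at 5 µM in the primary screen, cut at about 50% in these data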;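 note: plate controls were negative control wells for no effect and 2.5 mM tranylcypromine positive control for full effect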
* = called active by the depositor; x = not tested or not shown. This is a sample that favours compounds with a hit; in the whole collection about 32% have one here. Cut-off read from the data, not from the text of the source, unless noted: active = inhibition above about 30%; inactive = the rest.

SMILES | CYP2C9 inh | CYP2C9 act | PostGolgi ctrl | PostGolgi yeast | CYP2C19 activ | CYP2C19 inh
CCOc1cccc(C2C(C#N)=C(N)Oc3cc(C)oc(=O)c32)c1OCC (centres undefined) | 90* | 0.1 | 5 | -2 | 0.8 | 21
COc1ccccc1N1CCN(C(=O)c2cc(-c3cccc(Cl)c3)on2)CC1 | 9 | 0.9 | 21 | -2 | 0.9 | 8
Cc1cccc(N(C(=O)Cn2nnc3ccccc32)C(C(=O)NC(C)(C)C)c2ccsc2)c1 (centres undefined) | -1 | 1 | 7 | -2 | 1 | 0
CC(C)N(Cc1nc(-c2ccccc2)no1)C(=O)CCCN1C(=O)c2ccccc2C1=O | 67* | 0.3 | 3 | -7 | 0.3 | 67*
COc1cccc(OCc2nnc(SCC(=O)OCc3ccccc3)o2)c1 | 62* | 0.4 | 5 | 1 | 0.2 | 76*
CN(c1ccccc1)S(=O)(=O)c1cc(C(=O)N2CCN(c3ccccn3)CC2)ccc1Cl | 99* | 0 | 0 | 5 | 0.3 | 73*
Cc1cc(NS(=O)(=O)c2ccc(NC(=O)Nc3ccc4c(c3)OCO4)cc2)no1 | x | x | 6 | 6 | x | x
O=C(NCc1cccnc1)/C(=C/c1ccc(-c2cccc(C(F)(F)F)c2)o1)NC(=O)c1ccccc1 | 24 | 0.8 | 1 | -3 | 0.7 | 31
Cc1csc(-c2cnn(-c3ccccc3)c2NC(=O)c2ccccc2)n1 | 4 | 1 | 18 | 2 | 1.1 | -12
O=C(CSc1nnc2c(Cl)cc(C(F)(F)F)cn12)Nc1ccc2c(c1)OCO2 | 32 | 0.7 | 10 | 14 | 0.7 | 30
O=C(OCc1ccccc1)c1cn(-c2ccccc2)nc1-c1ccncc1 | 42 | 0.6 | 37* | 22 | 0.5 | 52*
Cc1cc2cc(CCNC(=O)c3c(-c4ccccc4Cl)noc3C)c(=O)[nH]c2cc1C | 47 | 0.5 | 4 | 5 | 0.9 | 13
COc1ccc(CNC(=O)COC(=O)c2cnccn2)cc1 | 21 | 0.8 | 6 | 1 | 0.4 | 64*
Cc1cccc(CNC(=O)c2ccccc2N)c1 | -18 | 1.2 | 3 | -3 | 0.8 | 17
COc1ccc(-c2noc(CCC(=O)Nc3ccc(C)c(C)c3)n2)cc1 | 58* | 0.4 | 9 | -3 | 0.6 | 39
Cc1oc(-c2ccccc2F)nc1CN1CCC(C(=O)NC2CC2)CC1 | -15 | 1.1 | 6 | -2 | 1.1 | -7
CN1CCN(C(=O)c2cc(Cl)ccc2Cl)CC1 | -37 | 1.4 | 31* | 0 | 1.1 | -8
COc1ccc(CNC(=O)CSc2nnnn2-c2ccc(O)cc2)cc1 | -23 | 1.2 | -5 | -12 | 0.1 | 89*
O=C(c1cccs1)[C@@H]1[C@@H]2C(=O)N(Cc3ccc4c(c3)OCO4)C(=O)[C@@H]2C2c3ccccc3C=CN21 (some centres undefined) | 64* | 0.4 | 10 | -7 | 0.7 | 30
Cc1nnc(NC(=O)CC(CN(C)S(=O)(=O)c2ccccc2)c2ccccc2)s1 (centres undefined) | 35 | 0.7 | 9 | 1 | 0.3 | 70*
Cn1cc(S(=O)(=O)N2CCc3ccccc3C2)c(=O)n(C)c1=O | -16 | 1.2 | -1 | 1 | 0.8 | 20
N#Cc1ccc(Oc2nc(Nc3ccc(F)cc3)nc(N3CCCC3)n2)cc1 | 6 | 0.9 | 4 | 1 | 0.9 | 5
COc1ccccc1Nc1ccc(C(=O)NC2CCCCC2)cn1 | -97 | 2* | 12 | 18 | 0.8 | 24
CC(=O)Nc1cccc(-c2nc3ccc(NC(C)=O)cc3[nH]2)c1 | -11 | 1.1 | 7 | -5 | 1.1 | -6
COc1cc(N2C(=O)CSC23C(=O)Nc2ccccc23)cc(OC)c1OC (centres undefined) | 19 | 0.8 | 7 | 4 | 0.8 | 21
SMILES | CYP2C9 inh | CYP2C9 act | PostGolgi ctrl | PostGolgi yeast | CYP2C19 activ | CYP2C19 inh
Cc1cc(NC(=O)c2ccc(C)s2)n(-c2ccccc2)n1 | 27 | 0.7 | 11 | -1 | 0.2 | 76*
Cc1cccc(C)c1NC(=O)N1CCN(C2CCCCC2)CC1 | x | x | 3 | -3 | x | x
O=C(OCCOc1ccccc1Cl)c1ccc(-n2cnnn2)cc1 | 46 | 0.5 | 18 | 4 | 0.5 | 47
CC(C)(C)C(=O)[C@@H]1[C@@H]2C(=O)N(C3CCCCC3)C(=O)[C@@H]2[C@H]2c3ccccc3C=CN12 | 82* | 0.2 | x | x | 0.3 | 66*
CCCC12CN3CC(C)(CN(C1)C3c1ccc(OC(C)C)cc1)C2=O (centres undefined) | 16 | 0.8 | 11 | -6 | 1 | 2
CCOc1ccc2nc(Nc3nc(CSc4nnnn4-c4ccccc4)cc(=O)[nH]3)nc(C)c2c1 | 51* | 0.5 | 10 | -1 | 0.5 | 53*
COc1ccc(C(=O)O)cc1NS(=O)(=O)c1cccc2nsnc12 | -7 | 1.1 | 4 | 8 | 1.1 | -10
CCn1cc(Br)c(C(=O)Nc2ccc(F)c(Cl)c2)n1 | 75* | 0.3 | 9 | -1 | 0.1 | 92*
CCn1c(COc2ccccc2)nnc1SCC(=O)NC1CCCCC1 | 20 | 0.8 | -5 | -1 | 0.9 | 11
CC(C)c1nc(N2CCOCC2)c(C#N)c2c1CCC2 | 22 | 0.8 | 2 | 7 | 0.8 | 16
O=C(NCCN1CCOCC1)c1ccc2c(c1)ncn2C1CCCCC1 | 8 | 0.9 | 10 | -2 | 1 | -3
O=C(NCc1ccco1)Nc1ccc(Br)cc1Cl | 53* | 0.5 | 13 | -13 | 0.5 | 47
CCOC(=O)C1=C(c2cccc(F)c2)NC(=S)NC1C (centres undefined) | 6 | 0.9 | 7 | 16 | 0.3 | 72*
O=[N+]([O-])c1cccc(S(=O)(=O)N2CCC(c3nc(-c4ccncc4)no3)CC2)c1 | 60* | 0.4 | -1 | -6 | 0.6 | 38
COc1ccc(C(C)=O)cc1COc1ccc(-n2cnnn2)cc1 | 93* | 0.1 | 15 | 2 | 0 | 99*
CCOc1ccc(NC(=O)c2ccco2)cc1 | 5 | 0.9 | -4 | 3 | 0.8 | 22
CS(=O)(=O)N1CCN(c2ccccc2NC(=O)Cc2ccc(Cl)cc2)CC1 | 32 | 0.7 | 22 | -1 | 0.9 | 14
COc1ccc(-c2nnc3sc(C(C)N4C(=O)c5ccccc5C4=O)nn23)cc1 (centres undefined) | x | x | 6 | 6 | x | x
Cc1onc(-c2c(F)cccc2Cl)c1C(=O)N1C=CC(C(F)(F)Cl)=NCC1 | 29 | 0.7 | 3 | -1 | 0.4 | 58*
CCn1cc(C(=O)NC(=S)Nc2cccc(O)c2)cn1 | -68 | 1.7 | 23 | 0 | 0.4 | 65*
Cc1ccc(Cn2ccc(-c3cnc(-c4ccccc4)s3)n2)cc1 | 7 | 0.9 | 12 | -10 | 1 | -4
COC(=O)N1CC(c2ccccc2)CC1=O (centres undefined) | 20 | 0.8 | 7 | -6 | 0.6 | 35
CCN(CC)c1ccc(/C=N/N2CCN(Cc3cccc4ccccc34)CC2)c(O)c1 | 6 | 0.9 | 0 | 2 | 1 | 0
Cc1nnc(NC(=O)COc2ccc3c(C)cc(=O)oc3c2)s1 | 73* | 0.3 | -2 | -3 | 0.7 | 27
